# High-throughput results: PubChem, National Center for Advancing Translational Sciences (NCATS)
# DRD3 agonist – agonists of human D3 dopamine receptor. P35462. D3R DiscoveRx beta-arrestin cells, luminescence, 90 min. max activation, %. hit rate 0.58% among 410,000. AID 652048; in the data active = max activation above about 30%
# Target sequence (P35462 whole entry, looked up): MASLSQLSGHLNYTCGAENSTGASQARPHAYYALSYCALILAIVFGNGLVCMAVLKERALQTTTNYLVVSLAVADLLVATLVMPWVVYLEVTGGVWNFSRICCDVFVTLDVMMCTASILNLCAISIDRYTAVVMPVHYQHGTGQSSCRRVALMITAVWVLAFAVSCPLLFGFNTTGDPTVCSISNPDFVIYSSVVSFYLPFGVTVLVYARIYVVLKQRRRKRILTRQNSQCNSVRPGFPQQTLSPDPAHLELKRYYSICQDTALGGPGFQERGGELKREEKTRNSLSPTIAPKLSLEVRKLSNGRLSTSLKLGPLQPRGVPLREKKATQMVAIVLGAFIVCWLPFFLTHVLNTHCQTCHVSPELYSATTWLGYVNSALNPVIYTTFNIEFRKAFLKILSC
#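 Cells at 1500/well, incubated overnight, then treated with pinned compounds (dopamine as control) for 90 min at 37 degrees C. DiscoveRx reagent added for 30 - 60 minutes at room temperature; luminescence read.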
# KB-3-1 cytotox – kills parental KB-3-1 adenocarcinoma cells. Potency, µM (doses to about 46.1 µM), hits mostly cytotoxic. AID 1347075. KB-3-1 viability, CellTiter-Glo ATP luminescence, 72 h. hit rate 1.4% among 400,000; note: nearly all actives have a fitted effect of over 60% in size
#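 Here the drug-naive KB-3-1 line serves as comparator for MDR sub-line selectivity; cells received compound titrations, 72 h at 37 °C, then CellTiter-Glo readout.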
# MCF10A rerep – DNA re-replication induction in MCF 10a cells | MCF 10A DNA re-replication, Hoechst nuclear intensity, 48 h | Potency, µM (titrated, usually from 46.1 µM), most hits filed as activators | hit rate 2.9% among 350,000; note: nearly all actives have a fitted effect of over 50% in size
# KB-V1 MDR tox – KB-V1 MDR subline cytotoxicity; KB-V1 MDR cells viability, CellTiter-Glo, 72 h; Potency, µM (titrated, usually from 46.1 µM), actives largely listed as cytotoxic; hit rate 3.4% among 400,000; note: nearly all actives have a fitted effect of over 60% in size
#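 Potencies derive from concentration-effect curves fitted to normalized luminescence (CellTiter-Glo) of KB-V1 cells treated for 72 h at 37 degrees C in phenol-red-free DMEM containing 10% FBS.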
# D3 antag – D3 dopamine receptor (human) antagonism | hit rate 2.5% among 360,000 | D3R cells, DiscoveRx beta-arrestin luminescence, antagonist mode; active compounds read low | max response, negative = inhibition, %; in the data active = max response below about -50%; inconclusive = no clear call, values can overlap the other calls
#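 Cells plated overnight at 1500 cells/well, then exposed to library compounds with dopamine controls for 90 minutes at 37 degrees C. DiscoveRx reagent added for 30–60 minutes at room temperature; luminescence read, quantitative HTS format.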
# SW480 rerep – DNA re-replication induction in SW480 cells | Potency, µM (highest dose often 46.1 µM), hits mostly activators | AID 624297 | SW480 DNA re-replication, Hoechst DNA content imaging, 48 h | hit rate 1.8% among 340,000; note: nearly all actives have a fitted effect of over 55% in size
#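 Quantitative HTS format with DMSO vehicle controls; 48 hr drug incubation at 37 C, then 40 min Hoechst staining and scanning imager measurement at 405 nm excitation.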
# Hits are given with their value; i = inactive; ? = inconclusive; nt = not tested or not shown; ! = not active in a repeat; [ ] = remark or other dose. Most compounds without a hit are left out; they make up all but 8.9% or so of the library. Unless noted, calls come from the whole dose curve; as a rule, active = well fitted curve in the direction sought with a large enough effect; inconclusive = small, poorly fitted or top-dose-only effect, or another doubt; inactive = no such curve, though single readings can be large; an effect the other way counts as inactive or inconclusive.
SMILES,DRD3 agonist,KB-3-1 cytotox,MCF10A rerep,KB-V1 MDR tox,D3 antag,SW480 rerep
COc1ccc(CN2C(=O)CCC2(C)C(=O)NC2CCCCC2)c(OC)c1 (centres undefined),i,i,i,21µM,i,i
Cc1sc2ccccc2[n+]1CC(=O)c1ccc(F)cc1,nt,i,nt,i,nt,nt
COc1ccc(-c2cc(C(F)(F)F)c(C#N)c(SCC(=O)Nc3ccc(C)cc3)n2)cc1,i,i,i,i,i,i
CCOCc1c(C(=O)N2CCN(CCOc3ccc(Cl)cc3)CC2)oc2ccccc12,108,i,i,i,i,i
CCN(C(=O)CSc1nc2n[nH]c(C)c2c(=N)n1-c1ccc(Cl)c(C)c1)c1cccc(C)c1,i,?,8.2µM,?,i,?
CCOC(=O)c1ccc(NCc2ccc(N(C)C)cc2)cc1,i,i,i,i,?,i
Cc1ccc(CNc2nc3ccccc3c3nc(-c4cccc(C)c4)nn23)cc1,i,nt,nt,nt,nt,nt
O=[N+]([O-])c1ccc(NN=Cc2ccc(O)cc2O)nc1,i,?,?,?,i,?
O=S(=O)(c1ccccc1)c1nc(Nc2cccc(O)c2)sc1Cl,i,16µM,i,?,i,?
COC(=O)c1sc2nc(N3CCCCC3)c3c(c2c1N)CCCC3,i,i,7.08µM,i,i,i[9.22 µM]
O=C(COc1ccccc1/C=C1\SC(=S)NC1=O)Nc1ccc(F)cc1,i,i,1.46µM,i,i,?
COc1ccc(C(NC(C)=O)c2ccc3cccnc3c2O)c(OC)c1 (centres undefined),i,7.3µM,i,?,i,2.9µM
O=C(Cc1ccccc1)N/N=C/c1ccc([N+](=O)[O-])s1,i,?,?,14.6µM,i,?
COc1ccc(C=CC(=O)c2c(OC)cc(OC)c(OC)c2O)cc1,i,i,?,?,i,?
Cc1noc(C)c1COC(=O)c1csc2c1CCC(C)C2 (centres undefined),i,i,?,20.6µM,i,i
CC(=O)NC1[C@H](O)C[C@@](O)(C(=O)O)O[C@H]1[C@H](O)[C@H](O)CO (some centres undefined),nt,nt,i,nt,nt,i
O=C(NC1CCN(Cc2ccccc2)CC1)c1ccc(Cn2c(=S)[nH]c3ccc(N4CCOCC4)cc3c2=O)cc1,i,i,?,i,-71,?
COC(=O)C(NNc1ccccc1)(NC(=O)c1ccccc1F)C(F)(F)F (centres undefined),i,i,i,i,i,i
COc1cccc(N2CCN(Cc3nc4scc(-c5ccccc5)c4c(=O)[nH]3)CC2)c1,i,?,10.3µM,9.2µM,i,?
COc1ccccc1C(=O)OCc1cc(=O)n2c(C)csc2n1,i,i,nt,i,nt,nt
Nc1nc(Nc2cccc(F)c2)nc(N2CCOCC2)c1[N+](=O)[O-],i,i,?,i,i,?
COc1ccc(/C=N/OCC(=O)Nn2c(C)nc3ccccc3c2=O)cc1,33,i,i,?,i,i
CCOC(=O)c1ccc(Oc2cn[nH]c2-c2ccc(O)cc2O)cc1,i,23µM,?,i,i,i
Cc1ccc(NC(=O)C(OC(=O)c2ccc(O)cc2)c2ccccc2)cc1Cl (centres undefined),i,i,25.9µM,i,i,i
O=C(c1ccccc1)N1CCN(C(=O)N2CCOCC2)CC1,i,i,i,i,i,i
SMILES,DRD3 agonist,KB-3-1 cytotox,MCF10A rerep,KB-V1 MDR tox,D3 antag,SW480 rerep
COc1ccc(Cc2c3cc(OC)c(OC)cc3cc[n+]2C)cc1OC,i,i,i,i,i,i
CC(C)CN1CCC(=O)N([C@H](CSc2ccccc2)Cc2ccccc2)CC1,i,?,?,13µM!,i,?
CC(=O)Nc1ccc(-c2ccnc3c2CC(C(=O)NCc2ccco2)O3)cc1 (centres undefined),i,0.52µM,nt,i,i,nt
Cc1cc(CNC[C@H]2O[C@@H](n3cnc4c(N)ncnc43)[C@H](O)[C@@H]2O)no1,i,i,nt,i,i,nt
COc1ccc(S(=O)(=O)N(C(=O)c2ccco2)c2cc3sc(=O)oc3c3ccccc23)cc1,i,?,18.4µM,i,i,?
O=C(CCNC(=O)c1ccccc1)Nc1ccc(Cl)c(S(=O)(=O)N2CCCCC2)c1,i,i,i,i,?,i
CC(=O)c1cccc(NC(=O)c2nc(-c3ccccc3)n(-c3ccccc3C)n2)c1,i,i,nt,i,nt,nt
O=C(COc1ccccc1)NCCc1csc(-c2ccc(Cl)cc2)n1,i,i,nt,i,nt,nt
CC(=O)Nc1ccc(/C=N/Nc2nc3ccccc3[nH]2)cc1,i,23µM,i,i,i,i
CCOC(=O)C1=C(N)Oc2cc(O)ccc2C1c1ccccc1 (centres undefined),i,?,?,?,i,i
OCCC1CN(Cc2ccc3cc(Cl)ccc3n2)CCN1Cc1ccsc1 (centres undefined),i,?,i,i,?,?
C=CCc1ccc(OCCN2CCc3ccccc3C2)c(OC)c1,i,i,i,i,-74.7,i
Ic1ccc(Nc2nc(NCCN3CCOCC3)nc(N3CCCC3)n2)cc1,nt,i,nt,?,nt,nt
Cc1ccc(-c2cc(C(=O)N3CCN(S(=O)(=O)c4ccc(Br)cc4)CC3)[nH]n2)c(C)c1,i,i,nt,i,nt,nt
O=C(NC(NC(=S)N1CCOCC1)C(Cl)(Cl)Cl)c1cccc2ccccc12 (centres undefined),i,i,i,16µM,i,i
Cc1cc(C(=O)CN2C(=O)c3ccccc3C2=O)c(C)n1C1CC1,i,i,i,i,i,i
Oc1c(CN2CCCCC2)cc(COCc2ccccc2)c2cccnc12,i,5.17µM,16.4µM,?,-125.3,3.16µM
Cc1cc(NC2CCCCC2)nc(-c2ccccc2O)n1,i,?,18µM,?,i,i
O=C1C2C3C=CC(C4CC34)C2C(=O)N1/N=C/c1ccc([N+](=O)[O-])o1 (centres undefined),i,16µM,3.3µM,?,?,10µM
O=C(c1nc(-c2ccc(Cl)cc2)n2c1CCCCC2)N1CCN(c2ccccc2)CC1,i,i,nt,i,nt,nt
CCOC(=O)c1ccc(NC(=O)Nc2ccn(C)n2)cc1,i,i,i,16µM,i,i
COc1cccc(-c2nnc(Nc3nc4c(F)cccc4s3)o2)c1,i,i,16.4µM,i,i,i
Cc1[nH]nc(-c2ccc(O)c(C)c2O)c1-c1cnn(-c2ccccc2)c1,i,i,i,16µM,i,i
COC(=O)c1ccc(/C=C/c2c(-c3ccsc3)sc3ccccc23)cc1,i,?,16.4µM,i,i,4.11µM
CCOC(=O)c1ccc(NC(=O)NC2=NCCS2)cc1,i,i,nt,?,i,nt
BrC(=C\c1ccccc1)/C=N/Nc1ccc2nncn2n1,i,i,?,?,i,?
COc1ccc(CC2(CO)CCN(Cc3cc4ccccc4o3)CC2)cc1,i,i,?,?,-56,i
